# Screening data (PubChem BioAssay)
# PostGolgi yeast – phenotypic screen on post-Golgi transport, primary screen; post-Golgi transport phenotypic cell assay; inhibition, % at 10 µM; actives 0.9% (n = 98,000); AID 739, 2007;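 note: yeast cells grown in 1536-well plates; yeast grown about 18 h at 30C before absorbance read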
# CYP2C9 activ – human CYP2C9 activators, primary screen, biochemical, luminescence; AID 1024, 2008; actives 1.4% (n = 96,000); activation factor at 5 µM; recombinant CYP2C9, luciferin-H conversion; stronger effect = higher value; factor 1 = untreated enzyme, 0 = blocked;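 active = activation factor of 2 or more for CYP2C9 at a 5 µM dose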;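 note: 0 = sulfaphenazole-blocked wells and 1 = vehicle-only wells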
# Target sequence (P11712 whole entry, looked up): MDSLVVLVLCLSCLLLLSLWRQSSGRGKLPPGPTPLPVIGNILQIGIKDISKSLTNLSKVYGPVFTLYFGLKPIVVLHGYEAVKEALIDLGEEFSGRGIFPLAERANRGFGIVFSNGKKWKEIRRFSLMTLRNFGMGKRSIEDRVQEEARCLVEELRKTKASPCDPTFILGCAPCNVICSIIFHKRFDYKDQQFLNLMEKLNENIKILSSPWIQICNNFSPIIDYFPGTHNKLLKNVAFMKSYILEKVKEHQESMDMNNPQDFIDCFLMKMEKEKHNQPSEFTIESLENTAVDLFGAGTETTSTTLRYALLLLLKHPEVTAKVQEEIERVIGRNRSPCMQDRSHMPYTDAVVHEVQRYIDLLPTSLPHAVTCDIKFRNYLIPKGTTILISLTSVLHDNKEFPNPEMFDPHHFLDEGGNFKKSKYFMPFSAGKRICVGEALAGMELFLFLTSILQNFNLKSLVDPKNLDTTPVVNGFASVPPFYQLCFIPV
# CYP2C19 inhib – blockers of cytochrome P450 2C19 activity – biochemical, luminescence, ADME assay, primary screen; CYP2C19 Supersomes, luciferin-H EGE luminescence, 30 min; actives 21% (n = 96,000); inhibition, % at 5 µM; P33261; AID 778, 2007;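 active = CYP2C19 inhibition above a set limit at 5 µM in the primary screen, cut at about 50% in these data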;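 note: plate controls were negative control wells for no effect and 2.5 mM tranylcypromine positive control for full effect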
# CYP2C9 inhib – blockers of cytochrome P450 2C9 activity – biochemical, luminescence, ADME assay, primary screen; P11712; CYP2C9 Supersomes, luciferin-H conversion; inhibition, % at 5 µM; actives 20% (n = 96,000); AID 777, 2007;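 active = blocking of liver enzyme CYP2C9 beyond about 50% at 5 µM, limit read from the data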
# PostGolgi ctrl – growth inhibition of yeast control strain, primary screen, counter-screen for post-Golgi transport modulator project; efflux-deficient yeast background strain, growth absorbance A615, 16 h; inhibition, % at 10 µM; actives 5% (n = 98,000); AID 738, 2007
# CYP2C19 activ – human CYP2C19 activators, primary screen, biochemical, luminescence | Cytochrome P450 2C19 (Homo sapiens), P33261 | recombinant CYP2C19, luciferin-H EGE luminescence; stronger effect = higher value; 0 = fully inhibited enzyme, 1 = untreated enzyme | activation factor at 5 µM | 96,000 tested, under 10 active | AID 1025, 2008;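 active = activation factor of at least 2 at 5 µM in the primary screen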;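 note: 0 = wells with 2.5 mM tranylcypromine and 1 = vehicle-only wells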
# Numbers without * were called inactive; / = not tested or not shown. Hits are enriched below; roughly 32% of the tested compounds scored in any of these assays. Cut-off read from the data, not from the text of the source, unless noted: active = inhibition above about 30%; inactive = the rest.
SMILES,PostGolgi yeast,CYP2C9 activ,CYP2C19 inhib,CYP2C9 inhib,PostGolgi ctrl,CYP2C19 activ
CCCC1=C(C(=O)OCC)C(c2cccs2)C(C#N)=C(N)O1 (stereo not given),1.8,0.3,79.1*,66.6*,12.4,0.2
CCOc1ccc(S(=O)(=O)N(CC(=O)N/N=C/c2cccs2)c2ccc(C)cc2)cc1,-4.3,0.9,52.6*,7.2,9.8,0.5
CSc1nc2ccccc2n1Cc1c(Cl)cccc1Cl,4.9,0.4,51.7*,56.2*,34.3*,0.5
N#Cc1ccccc1Sc1ccccc1C(=O)OCc1nnc(-c2ccccc2)o1,1.3,0.4,68.8*,58.4*,10.8,0.3
N#CCCCCn1c(-c2cncs2)nc2ccccc21,11.0,1.1,55.8*,-9.0,2.9,0.4
CC1CCCC(C)N1C(=O)CSc1nc(N)c(-c2ccccc2)c(=O)[nH]1 (stereo not given),-5.6,1.1,-19.2,-8.4,5.4,1.2
Cc1cccc(-n2c(O)c(C=NCCCN3CCOCC3)c3ccccc3c2=O)c1,-10.3,0.9,15.9,5.4,15.9,0.8
c1ccc2nc(-c3nc4ccccc4o3)ccc2c1,22.4,0.6,71.3*,42.7,12.8,0.3
Clc1ccccc1-c1nn2c(-c3ccncc3)nnc2s1,7.2,0.3,78.5*,74.4*,7.8,0.2
CCC(CC)NCc1ccc(OC)cc1OC,-1.9,1.1,-15.1,-11.7,8.8,1.2
CCOc1ccc2ccccc2c1C(=O)N1CCN(c2ccccc2)CC1,-4.1,0.1,93.0*,88.4*,13.0,0.1
CC1CC(C)CN(S(=O)(=O)c2ccc(C(=O)NCc3ccc4c(c3)OCO4)cc2)C1 (stereo not given),-8.0,0.9,-11.6,11.6,14.5,1.1
O=C(Nc1cc2c(cc1Br)OCCO2)c1cccs1,-1.6,0.8,57.2*,21.0,15.2,0.4
COc1cccc(N2CCN(C(=O)c3ccc4nc(N5CCCCC5)sc4c3)CC2)c1,15.9,0.7,28.3,30.2,21.9,0.7
Cc1cccc2cc(CN(Cc3ccco3)C(=O)N3CCCC3)c(=O)[nH]c12,/,1,-1.6,0.7,/,1
CS(=O)(=O)N(CC(=O)Nc1c(F)cccc1F)c1cccc([N+](=O)[O-])c1,2.0,0.8,21.2,16.8,-4.3,0.8
Cc1cc(C)nc(N2CCC(C(=O)NCc3cccs3)CC2)n1,20.0,1.2,0.9,-23.2,0.5,1
CN(C(=O)COc1cc(=O)n(C)c2ccccc12)c1ccc(Br)cc1,-5.9,0.3,8.2,67.0*,12.4,0.9
CCn1c(=O)cc(SCC(=O)NCC2CCCO2)c2ccccc21 (stereo not given),-1.8,3.8*,13.1,-275.4,11.2,0.9
CCN(CC)c1ccc(SS(=O)(=O)O)cc1,1.3,1.1,-11.6,-8.7,-4.4,1.1
COC(=O)CN1C(=O)C(C)=C(c2ccc(C)cc2)S1(=O)=O,8.4,0.8,35.9,15.7,3.6,0.6
Cc1cc(-c2n[nH]c(=S)o2)c(C)n1-c1ccccc1,-0.6,0.8,6.5,24.8,20.7,0.9
c1ccc(CSc2ncnc3c2cnn3Cc2ccccc2)cc1,6.9,0.8,11.9,19.3,16.9,0.9
COc1ccccc1-c1cc(C(=O)Nc2cc(C)on2)no1,-2.1,1.9,0.8,-91.6,-0.9,1
C=CCc1ccc(OCCOc2ccc(/C=N/n3cnnc3)cc2OCC)c(OC)c1,-6.3,0.6,61.3*,44.3,9.7,0.4
SMILES,PostGolgi yeast,CYP2C9 activ,CYP2C19 inhib,CYP2C9 inhib,PostGolgi ctrl,CYP2C19 activ
Cc1cccc(S(=O)(=O)Nc2ccc(C)c3c2OC(C)(C)C3)c1,1.4,2.1*,97.1*,-110.8,8.6,0
Cc1ccccc1-c1noc(N)c1C#N,-4.7,0.6,7.4,43.1,2.2,0.9
Cc1nn(C)c(C)c1S(=O)(=O)N1CCCC(C(=O)N2CCN(c3ccc(Cl)cc3)CC2)C1 (stereo not given),-10.1,0.1,83.9*,90.8*,7.7,0.2
CSc1nc(N)nc(SC2C=CCCC2)c1C#N (stereo not given),4.3,0.8,13.9,20.8,15.0,0.9
Cc1c(NS(=O)(=O)CC23CCC(CC2=O)C3(C)C)c(=O)n(-c2ccccc2)n1C (stereo not given),-2.5,1,54.6*,-4.9,4.7,0.5
CC1CCC(NC(=O)c2ccc3nc[nH]c3c2)CC1 (stereo not given),1.8,0.9,33.7,13.5,-5.1,0.7
